Bioassay records (PubChem)
In the library only some 7.8% were active in any assay of this set; here they are far more common.
Marburg entry inh – inhibitors of Marburg virus binding or cell entry; Marburg virus pseudotyped entry inhibition, cell reporter; Potency, µM (series often up to 37.8 µM), for the others: at the top dose activity change, negative = inhibition, actives largely listed as inhibitors; 1.8% of 300,000 active; AID 540276; calls by dose curve; tested in HEK293 cells; also: potency is read from the fitted curve at half-maximal effect
HCMV antiviral – blocks human cytomegalovirus replication. HFF cells, HCMV-luciferase reporter, 72 h; hits give low values. activity change, negative = inhibition, % at 57.5 µM. 4.5% of 410,000 active; in the data active = activity change below about -60%; inconclusive = no clear call, values can overlap the other calls; inactive = above about -39%
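Inhibition of viral replication was scored as loss of reporter luminescence in HFFs infected with HCMV-luciferase (MOI 1 PFU/cell) for 72 h; compounds tested at 2 doses, normalized to buffer and Salinomycin controls.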
Lassa entry inh – inhibitors of Lassa virus binding or cell entry; 1.2% of 300,000 active; AID 540256; Potency, µM (doses to about 37.9 µM), without a hit: at the top dose activity change, negative = inhibition, actives largely listed as inhibitors; Lassa virus pseudotype entry inhibition, cell reporter; calls by dose curve; tested in HEK293 cells; also: potency is read from the fitted curve at half-maximal effect; nearly all actives have a fitted effect of over 50% in size
Vaccinia Venus – vaccinia inhibition (Venus reporter). Vaccinia virus Venus reporter expression, fluorescence. Potency, µM (highest dose often 36.5 µM), without a hit: at the top dose activity change, negative = inhibition, hits mostly inhibitors. 0.46% of 330,000 active. AID 720580; calls by dose curve; tested in A549 cells; also: potency is read from the fitted curve at half-maximal effect; nearly all actives have a fitted effect of over 30% in size
HCV inhibitor – HCV inhibition. Huh7.5.1 HCVcc-Cre infection, luciferase reporter, 44 h. Potency, µM (highest dose often 41.8 µM), for the others: at the top dose activity change, negative = inhibition, most hits filed as inhibitors. 3.4% of 340,000 active. AID 651820; active = well fitted inhibition curve with a large enough effect; inconclusive = small, poorly fitted or top-dose-only effect, or another doubt; inactive = no such curve, though single readings can be large or run the other way; also: potency is read from the fitted curve at half-maximal effect
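After 44 h co-culture of compound, cells and HCVcc-Cre (~0.5 moi), substrate is added for 15 min at room temperature and luciferase measured over 15 sec. Cells were seeded at 1,000/well and pre-cultured 4 h.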
VACV mCherry inh – inhibitors of vaccinia virus infection (mCherry reporter signal). Vaccinia virus mCherry reporter infection, fluorescence. Potency, µM (doses to about 36.5 µM), without a hit: at the highest dose activity change, negative = inhibition, usual class: inhibitors. 0.63% of 310,000 active. AID 720579; calls by dose curve; tested in A549 cells; also: potency is read from the fitted curve at half-maximal effect; nearly all actives have a fitted effect of over 35% in size
* marks the source's active call; other numbers are inactive results; i = inactive; ? = inconclusive; / = not tested or not shown; ! = repeats disagree; [ ] = another dose, or the depositor's remark. % is scaled to controls: 0 for no effect and ±100 for the full control effect.

SMILES | Marburg entry inh | HCMV antiviral | Lassa entry inh | Vaccinia Venus | HCV inhibitor | VACV mCherry inh
O=C(NCC1Cc2cc(F)cc(-c3cnccn3)c2O1)c1cccc(Cl)c1 (stereo not given) | / | / | / | -1% | / | -2%
Cn1nc(-c2ccccc2F)c2cc(C(=O)NCc3ccccc3Cl)sc21 | 21%[46.1 µM] | -15 | ? | -8% | / | -12%
Cc1cc(C)c2oc(-c3cccc(NC(=O)COc4ccc([N+](=O)[O-])cc4)c3)nc2c1 | 6%[46.1 µM] | 29 | ? | -10%[7.34 µM] | / | -6%[7.34 µM]
CCCS(=O)(=O)NCc1c(C)ncc2c1CCN(C(=O)c1cccc(Cl)c1F)C2 | / | / | / | -7% | / | -8%
CCN(CC(=O)Nc1c(F)cccc1F)C(=O)CSCC(=O)Nc1ccc(OC)cc1 | 22% | ? | 21% | -9% | 12% | -21%
CN(CCC#N)C(=O)CSc1ncnc2sc(-c3ccccc3)cc12 | -24% | -5 | 3% | / | ? | /
COc1cccc(C(=O)NCC(=O)OCc2cc(=O)n3c(C)csc3n2)c1 | / | 29 | 8%[46.1 µM] | -9% | / | -4%
COC(=O)[C@@](NC(C)=O)(Nc1ccccn1)C(F)(F)F | 4% | / | / | / | / | /
COc1ccc(/C=N/NC(=O)c2nc(-c3ccccc3)n(-c3ccccc3)n2)cc1 | 2% | -11 | -19% | 17% | 1% | 0%
CCCN1CCN(CCCNC(=O)c2ccc3nc(N4CCC(C)CC4)sc3c2)CC1 | / | -25 | / | -3% | 11µM* | i
Oc1cccc(C2c3[nH]c4ccccc4c3CCN2Cc2ccc3c(c2)CCO3)c1 (stereo not given) | 3.2µM* | -21 | ? | ? | -12% | ?
COc1ccc(-c2coc3c2c(C)cc2oc(=O)c(CC(=O)O)c(C)c23)cc1 | 9%[46.1 µM] | 24 | 20%[46.1 µM] | 5% | / | -3%
CCCCCC(=O)Nc1cc(S(=O)(=O)O)cc2cc(S(=O)(=O)O)cc(O)c12 | ? | -78* | 19% | -12% | 17% | -22%
Cc1ccc(C)c(CSc2cn(CC(=O)N3CCCC3)c3ccccc23)c1 | / | 25 | ? | -11% | / | -8%
O=C(CSc1nncn2c1cc1occc12)Nc1ccccc1C(F)(F)F | / | ? | 0%[46.1 µM] | -6% | / | -2%
CCc1c(C)c2ccc3c(c2oc1=O)CN(Cc1ccccc1)CO3 | / | -25 | 22%[46.1 µM] | -10% | / | -8%
Cc1ccc2c(c1)c(C)cc[n+]2Cc1ccccc1 | 10µM* | -96* | ? | -28% | ? | ?
CCS(=O)(=O)N1CC2(CN(C(=O)Nc3c(C)noc3C)[C@@H](CO)c3[nH]c4cc(OC)ccc4c32)C1 | / | -8 | / | / | / | /
COc1ccc(-c2cc(=O)c3cc(OCC(=O)OC(C)C)ccc3o2)cc1 | 1%[46.1 µM] | 20 | ? | -6% | / | -15%
O=C(Nc1ccc(N2CCOCC2)c(Cl)c1)c1ccc(Cl)cc1 | 2% | ? | -11% | 6% | 10µM* | -9%
Cc1sc2ncnc(Sc3nnnn3-c3ccc(Cl)cc3)c2c1C | ? | 53 | 21µM* | / | 15% | /
CCCCNc1c(-c2cccc(-c3ccc(OC)cc3)c2)nc2ccc(C)cn12 | / | 3 | / | ? | ? | 13µM*
Cc1ccc(Oc2nnc(-c3cccs3)c3ccccc23)cc1C | ? | -62* | -16% | ? | -7% | -21%
Cc1ccnc(NC(=O)c2oc3ccccc3c2C)c1 | ? | 0 | 3.5µM* | -9% | ? | i
Cc1cc(=O)n2c3c(c4c(cc13)c(CN(C)C)cc(=O)n4C)OC2 | ? | -72* | -15% | -6% | ? | 13%
SMILES | Marburg entry inh | HCMV antiviral | Lassa entry inh | Vaccinia Venus | HCV inhibitor | VACV mCherry inh
Cc1cccc(C2c3[nH]c4ccccc4c3CCN2Cc2cccn2-c2ncccn2)c1 (stereo not given) | ? | -32 | 11µM* | 4% | -15% | i
Cc1ccc(C(C)C)cc1OCC(=O)N/N=C/c1ccc2c(c1)OCCO2 | ? | -20 | 1.1µM* | -19% | -25% | -3%
CCOC(=O)/C=c1\s/c(=C\c2ccccc2C)c(=O)n1CC(=O)NCc1ccc2c(c1)OCO2 | -27% | 3 | -20% | -28% | -1% | -14%
Cc1ccc2cc(CCNC(=O)CC(C)C)c(=O)[nH]c2c1 | / | -67* | / | -6% | -1% | i
CC(C)c1c(C(=O)N(C)Cc2cccc3ncccc23)cnn1-c1nccc(-c2ccco2)n1 | / | / | / | -29% | / | ?
COc1cc(NC(=O)CSc2nc(-c3ccc(C(C)C)cc3)no2)cc(OC)c1 | / | ? | ? | -22% | / | -22%
O=C(NCC1Cc2cccc(-c3cnccn3)c2O1)c1ccc2c(c1)OCCO2 (stereo not given) | / | / | / | -8% | / | -14%
CN=c1sc(C(=O)Nc2cccc(Cl)c2)cc(=O)n1C | ? | -66* | ? | / | -8% | /
Fc1ccc(-c2ncn(C3CCNCC3)c2-c2ccnc(Oc3ccc(Oc4ccccc4)cc3)n2)cc1 | / | / | 13µM* | / | / | /
COc1ccc(/C=C/c2cc[n+](C)c3ccccc23)cc1OC | / | / | / | 35% | / | -15%
CCCc1cc(=O)c2c(O)ccc(OC)c2o1 | 7% | 24 | 18% | -4% | ? | i
Cc1ccccc1Nc1nn2c(=O)c3ccc(C(=O)NCc4cccs4)cc3nc2s1 | / | -19 | ? | ? | / | -23%
CCCOc1ccc(/C=N/Nc2cc(N3CCOCC3)ncn2)c(O)c1 | / | -101* | / | / | ? | /
O=C(Cn1ncc2c3ccccc3n(Cc3ccc(Cl)cc3)c2c1=O)NCc1cccs1 | 4%[46.1 µM] | 1 | 17%[46.1 µM] | -14% | / | -10%
COc1cc(C)c(C)cc1S(=O)(=O)N1CCN(Cc2ccccc2)CC1 | -17% | -62* | 1% | -16% | 5% | -16%
O=C(Cc1ccccc1)Nc1c(C(=O)N2CCN(c3ccc(F)cc3)CC2)oc2ccccc12 | / | -21 | -24%[46.1 µM] | -11% | / | -11%
CC(=O)Nc1ccccc1-c1nc2ccccc2n(C(C)C(=O)Nc2ccccc2C(F)(F)F)c1=O (stereo not given) | 4%[46.1 µM] | -11 | -22%[46.1 µM] | 2% | / | -1%
Clc1ccc(C(c2cccs2)N2CCNCC2)cc1 (stereo not given) | / | -13 | / | -15% | / | i
Cc1cccc(C(=O)OCC(=O)NC2CCCCCCC2)c1 | / | -64* | / | / | -7% | /
CCN(CC(=O)Nc1c(C(=O)OC)[nH]c2ccccc12)c1ccc2c(c1)OCO2 | 6.5µM* | 1 | -9% | / | ? | /
